Experimental data taken from PubChem BioAssay (Tox21).
Records with an inconclusive call do not appear. The source made the active and inactive calls. Unless noted, calls follow the shape of the dose curve; as a rule, active = well fitted curve in the direction sought with a large enough effect in the repeat runs; inconclusive = weak or mixed curves; inactive = no such curve, though single readings can be large; an effect the other way counts as inactive or inconclusive.

Assays:
[1] = target: Aryl hydrocarbon receptor (Homo sapiens) (UniProt P35869); assay: qHTS assay to identify small molecule that activate the aryl hydrocarbon receptor (AhR) signaling pathway (AID 743085); also: nearly all actives have a fitted effect of over 15% in size; also: potency is read from the fitted curve at half-maximal effect;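 as to activation: HG2L7.5c1 human HepG2 liver cells with stably integrated DRE-driven firefly reporter; series mostly up to about 70 µM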
Aryl hydrocarbon receptor (Homo sapiens), sequence (P35869 whole entry, looked up): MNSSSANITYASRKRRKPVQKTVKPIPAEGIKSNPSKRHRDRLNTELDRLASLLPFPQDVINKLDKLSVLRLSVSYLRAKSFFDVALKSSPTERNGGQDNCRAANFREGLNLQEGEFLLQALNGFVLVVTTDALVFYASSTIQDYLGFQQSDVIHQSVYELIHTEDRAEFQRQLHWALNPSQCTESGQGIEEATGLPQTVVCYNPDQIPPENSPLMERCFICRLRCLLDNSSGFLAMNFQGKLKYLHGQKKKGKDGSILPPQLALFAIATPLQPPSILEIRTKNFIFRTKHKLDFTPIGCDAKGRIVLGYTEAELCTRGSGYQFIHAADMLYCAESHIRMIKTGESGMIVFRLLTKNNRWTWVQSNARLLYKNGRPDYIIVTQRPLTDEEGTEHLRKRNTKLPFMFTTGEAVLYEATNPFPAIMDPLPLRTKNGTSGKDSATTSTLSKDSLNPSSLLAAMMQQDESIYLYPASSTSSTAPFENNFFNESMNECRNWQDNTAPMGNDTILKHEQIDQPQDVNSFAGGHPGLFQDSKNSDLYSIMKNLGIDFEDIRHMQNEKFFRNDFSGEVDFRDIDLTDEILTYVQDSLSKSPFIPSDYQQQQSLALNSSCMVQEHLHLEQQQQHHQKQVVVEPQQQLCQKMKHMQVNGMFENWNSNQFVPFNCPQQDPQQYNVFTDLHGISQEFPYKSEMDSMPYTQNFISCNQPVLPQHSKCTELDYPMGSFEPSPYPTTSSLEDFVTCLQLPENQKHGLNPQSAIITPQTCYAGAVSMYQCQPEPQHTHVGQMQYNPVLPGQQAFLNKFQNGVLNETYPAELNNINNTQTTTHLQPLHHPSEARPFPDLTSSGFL
Method in brief: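 Steps: seed HepG2-AhR-luc cells; allow 5 h at 37C; pin-transfer test compound or vehicle; incubate 24 h at 37C; add viability dye (30 min, 37C) and read fluorescence; add luciferase substrate (30 min, RT) and read luminescence.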

[2] = target: Peroxisome proliferator-activated receptor gamma (Homo sapiens) (UniProt P37231); assay: qHTS assay to identify small molecule agonists of the peroxisome proliferator-activated receptor gamma (PPARg) signaling pathway (AID 743094; active = well fitted activation curve with a large enough effect in the signal ratio in the repeat runs, not every such curve was filed as active; the % refers to the signal ratio)
Peroxisome proliferator-activated receptor gamma (Homo sapiens), sequence (P37231 whole entry, looked up): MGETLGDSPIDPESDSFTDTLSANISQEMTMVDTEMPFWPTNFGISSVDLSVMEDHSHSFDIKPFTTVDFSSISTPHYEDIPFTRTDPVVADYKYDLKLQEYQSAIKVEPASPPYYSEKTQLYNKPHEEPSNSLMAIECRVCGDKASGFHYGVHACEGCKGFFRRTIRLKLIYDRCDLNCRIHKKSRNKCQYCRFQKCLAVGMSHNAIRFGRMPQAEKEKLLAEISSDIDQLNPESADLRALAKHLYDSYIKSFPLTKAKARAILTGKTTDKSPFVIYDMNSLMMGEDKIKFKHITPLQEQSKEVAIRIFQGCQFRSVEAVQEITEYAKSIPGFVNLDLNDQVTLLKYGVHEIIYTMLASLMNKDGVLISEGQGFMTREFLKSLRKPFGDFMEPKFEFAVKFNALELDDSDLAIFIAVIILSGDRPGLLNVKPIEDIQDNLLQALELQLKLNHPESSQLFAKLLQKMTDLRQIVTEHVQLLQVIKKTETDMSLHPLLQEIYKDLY
Method in brief: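 Reporter activation was scored by fluorescence of cleaved LiveBLAzer B/G substrate (1 h, room temperature) in PPARg-bla HEK293H cells previously treated 17 h at 37C with DMSO-dissolved compounds.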

[3] = target: Peroxisome proliferator-activated receptor gamma (Homo sapiens) (UniProt P37231); assay: qHTS assay to identify small molecule antagonists of the peroxisome proliferator-activated receptor gamma (PPARg) signaling pathway (AID 743191; calls by dose curve; also: series mostly up to about 63 µM; nearly all actives have a fitted effect of over 30% in size)
Method in brief: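 Beta-lactamase reporter under UAS control in HEK293H PPARg-bla cells; compound treatment 17 h at 37C. Read-out: fluorescence intensity after 1 h room-temperature incubation with LiveBLAzer B/G FRET substrate.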

[4] = qHTS assay to identify small molecule antagonists of the peroxisome proliferator-activated receptor gamma (PPARg) signaling pathway - cell viability counter screen (AID 743194); details: Potency: co-treated with 50 nM rosiglitazone unless noted; also: nearly all actives have a fitted effect of over 55% in size
Method in brief: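 Viability was measured as CellTiter-Glo luminescence in GeneBLAzer PPARg UAS-bla HEK293H cells. These cells had been exposed 17 h at 37 C to compounds together with rosiglitazone at 50 nM final, with the beta-lactamase readout taken in the same wells.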

[5] = qHTS assay for small molecule agonists of the antioxidant response element (ARE) signaling pathway (AID 743202; active = well fitted activation curve with a large enough effect in the signal ratio in the repeat runs, not every such curve was filed as active; the % refers to the signal ratio)
Method in brief: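 Beta-lactamase reporter activity, read as fluorescence intensity, reflects ARE/Nrf2 pathway induction in HepG2 cells after 16 h compound exposure at 37 C; substrate loading was 2 h at room temperature.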

[6] = qHTS assay for small molecule agonists of the antioxidant response element (ARE) signaling pathway - cell viability counter screen (AID 743203; calls by dose curve; also: nearly all actives have a fitted effect of over 55% in size; also: potency is read from the fitted curve at half-maximal effect)
Method in brief: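 Viability counter screen: stably transfected ARE-bla HepG2 line, 16 hrs compound exposure at 37C/5% CO2, ATP-based CellTiter-Glo luminescence measured in the reporter wells.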

[7] = qHTS assay to identify small molecule agonists of the peroxisome proliferator-activated receptor delta (PPARd) signaling pathway - cell viability counter screen (AID 743211); also: nearly all actives have a fitted effect of over 55% in size; also: potency is read from the fitted curve at half-maximal effect
Method in brief: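 Viability of GeneBLAzer PPARd UAS-bla HEK293H cells was assessed after 17 h compound incubation at 37C, using CellTiter-Glo reagent added after the reporter read and luminescence recorded 30 min later.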

[8] = target: Peroxisome proliferator-activated receptor delta (Homo sapiens) (UniProt Q03181); assay: qHTS assay to identify small molecule agonists of the peroxisome proliferator-activated receptor delta (PPARd) signaling pathway (AID 743212; calls by dose curve;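 also: HEK293H cells with PPARd UAS beta-lactamase reporter GeneBLAzer system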)
Peroxisome proliferator-activated receptor delta (Homo sapiens), sequence (Q03181 whole entry, looked up): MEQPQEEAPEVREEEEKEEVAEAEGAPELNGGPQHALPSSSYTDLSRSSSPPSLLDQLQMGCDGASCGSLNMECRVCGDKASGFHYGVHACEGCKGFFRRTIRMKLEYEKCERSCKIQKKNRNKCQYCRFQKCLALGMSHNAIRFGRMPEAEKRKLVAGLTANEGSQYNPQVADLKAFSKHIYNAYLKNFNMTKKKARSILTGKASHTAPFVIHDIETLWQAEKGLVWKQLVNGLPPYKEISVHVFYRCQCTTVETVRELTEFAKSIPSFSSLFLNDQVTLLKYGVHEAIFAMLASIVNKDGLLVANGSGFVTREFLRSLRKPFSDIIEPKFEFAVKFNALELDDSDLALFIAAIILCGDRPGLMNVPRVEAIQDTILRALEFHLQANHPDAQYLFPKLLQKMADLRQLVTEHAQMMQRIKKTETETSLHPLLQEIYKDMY
Method in brief: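 Steps: seed PPARd-bla HEK293H cells; incubate 5 h, 37 C, 5% CO2; add compounds in DMSO; incubate, 37 C; add LiveBLAzer B/G FRET substrate; hold 2 h at room temperature; measure fluorescence.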

[9] = qHTS assay to identify small molecule antagonists of the peroxisome proliferator-activated receptor delta (PPARd) signaling pathway - cell viability counter screen (AID 743213); also: nearly all actives have a fitted effect of over 50% in size; also: potency is read from the fitted curve at half-maximal effect
Method in brief: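 Agonist-stimulated (L165041, 300 nM final) HEK293H PPARd UAS-bla cells are exposed to compounds for 17 h at 37 C, and ATP-based luminescence (CellTiter-Glo) from the same wells reports cytotoxicity.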

[10] = target: Peroxisome proliferator-activated receptor delta (Homo sapiens) (UniProt Q03181); assay: qHTS assay to identify small molecule antagonists of the peroxisome proliferator-activated receptor delta (PPARd) signaling pathway (AID 743215; active = well fitted inhibition curve with a large enough effect in the signal ratio in the repeat runs, not every such curve was filed as active; the % refers to the signal ratio; also: series mostly up to about 62 µM)
Method in brief: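 Plated HEK293H PPARd-bla cells rested 5 h at 37 C and 5% CO2. Compound, then agonist L165041 at 300 nM final, was added; 17 h at 37 C followed. Substrate loading, 2 h room temperature, fluorescence measured.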

[11] = qHTS assay to identify small molecule agonists of the farnesoid-X-receptor (FXR) signaling pathway - cell viability counter screen (AID 743218); also: nearly all actives have a fitted effect of over 45% in size; also: potency is read from the fitted curve at half-maximal effect
Method in brief: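 Viability of FXR-bla HEK 293T cells is measured by ATP-based CellTiter-Glo luminescence following 16 h compound treatment at 37 C and a prior 2 h room-temperature beta-lactamase substrate step.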

[12] = qHTS assay to identify small molecule antagonists of the farnesoid-X-receptor (FXR) signaling pathway - cell viability counter screen (AID 743221; active = well fitted cell-killing curve with a large enough effect in the repeat runs, not every such curve was filed as active; also: nearly all actives have a fitted effect of over 50% in size; also: potency is read from the fitted curve at half-maximal effect)
Method in brief: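 Quantitative HTS of the Tox21 10K library run in parallel with the beta-lactamase reporter read. HEK 293T cells carrying a UAS-driven bla reporter got compound and 50 uM CDCA (final) for 16 h; ATP-based luminescence followed.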

[13] = target: Vitamin D3 receptor (Homo sapiens) (UniProt P11473); assay: qHTS assay to identify small molecule agonists of the vitamin D receptor (VDR) signaling pathway (AID 743222; calls by dose curve)
Vitamin D3 receptor (Homo sapiens), sequence (P11473 whole entry, looked up): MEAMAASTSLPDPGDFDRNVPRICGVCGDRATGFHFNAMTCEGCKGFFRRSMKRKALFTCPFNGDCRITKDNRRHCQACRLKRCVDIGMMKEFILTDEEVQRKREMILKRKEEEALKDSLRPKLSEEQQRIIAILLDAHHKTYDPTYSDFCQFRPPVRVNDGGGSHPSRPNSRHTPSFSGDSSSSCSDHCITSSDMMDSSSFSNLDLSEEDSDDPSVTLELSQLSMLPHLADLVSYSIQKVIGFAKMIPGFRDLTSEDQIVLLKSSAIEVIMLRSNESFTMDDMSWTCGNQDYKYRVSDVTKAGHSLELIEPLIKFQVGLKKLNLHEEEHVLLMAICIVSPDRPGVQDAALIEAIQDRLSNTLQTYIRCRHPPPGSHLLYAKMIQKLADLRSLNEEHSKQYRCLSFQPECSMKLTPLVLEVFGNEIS
Method in brief: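 Fluorescence from cleaved LiveBLAzer B/G FRET substrate served as readout. VDR-bla cells had been treated 16 h at 37C with test compounds in DMSO, following a 4 h settling period, and substrate was loaded for 2 h at RT.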

[14] = target: Vitamin D3 receptor (Homo sapiens) (UniProt P11473); assay: qHTS assay to identify small molecule antagonists of the vitamin D receptor (VDR) signaling pathway (AID 743223; active = well fitted inhibition curve with a large enough effect in the signal ratio in the repeat runs, not every such curve was filed as active; the % refers to the signal ratio)
Method in brief: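 Fluorescence from LiveBLAzer B/G FRET substrate, read after 2 h at room temperature, reflects beta-lactamase reporter activity in VDR-bla cells treated 16 h at 37C with compounds and agonist 1alpha,25-dihydroxyvitamin D3 (3 nM final).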

[15] = qHTS assay to identify small molecule agonists of the vitamin D receptor (VDR) signaling pathway - cell viability counter screen (AID 743224); also: nearly all actives have a fitted effect of over 50% in size; also: potency is read from the fitted curve at half-maximal effect
Method in brief: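 Compounds were pin-transferred onto VDR-bla cells plated 4 h earlier; following 16 h incubation at 37C, cell viability was quantified by CellTiter-Glo luminescence after 30 min at room temperature.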

[16] = qHTS assay for small molecule activators of the heat shock response signaling pathway - cell viability counter screen (AID 743209); also: nearly all actives have a fitted effect of over 50% in size; also: potency is read from the fitted curve at half-maximal effect
Method in brief: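 Viability of HSE-bla HeLa cells is measured with CellTiter-Glo in the wells already used for the reporter read. Compound exposure lasts 5 h at 37 C, and luminescence is read after 30 min at room temperature.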

[17] = target: Bile acid receptor (Homo sapiens) (UniProt Q96RI1); assay: qHTS assay to identify small molecule antagonists of the farnesoid-X-receptor (FXR) signaling pathway (AID 743217; active = well fitted inhibition curve with a large enough effect in the signal ratio in the repeat runs, not every such curve was filed as active; the % refers to the signal ratio)
Bile acid receptor (Homo sapiens), sequence (Q96RI1 whole entry, looked up): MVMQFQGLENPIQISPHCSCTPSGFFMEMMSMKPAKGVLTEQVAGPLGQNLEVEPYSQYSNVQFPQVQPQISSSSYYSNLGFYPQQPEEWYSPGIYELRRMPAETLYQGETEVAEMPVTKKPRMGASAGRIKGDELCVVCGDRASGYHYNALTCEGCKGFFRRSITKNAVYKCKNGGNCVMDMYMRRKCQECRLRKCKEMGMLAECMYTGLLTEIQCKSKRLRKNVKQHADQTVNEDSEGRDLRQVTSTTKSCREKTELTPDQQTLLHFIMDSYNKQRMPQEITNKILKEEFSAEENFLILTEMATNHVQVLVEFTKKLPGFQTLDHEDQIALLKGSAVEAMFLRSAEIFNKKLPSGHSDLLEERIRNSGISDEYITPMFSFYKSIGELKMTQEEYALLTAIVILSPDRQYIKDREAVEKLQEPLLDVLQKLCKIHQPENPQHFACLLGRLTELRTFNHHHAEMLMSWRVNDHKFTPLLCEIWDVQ
Method in brief: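 Screen of the Tox21 10K library in quantitative HTS format using FXR-UAS-bla HEK 293T reporter cells. Agonist chenodeoxycholic acid, 50 uM final, added with compounds; 16 h incubation at 37 °C; beta-lactamase FRET fluorescence measured.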

[18] = target: Bile acid receptor (Homo sapiens) (UniProt Q96RI1); assay: qHTS assay to identify small molecule agonists of the farnesoid-X-receptor (FXR) signaling pathway (AID 743220; active = well fitted activation curve with a large enough effect in the signal ratio in the repeat runs, not every such curve was filed as active; the % refers to the signal ratio; also: potency is read from the fitted curve at half-maximal effect)
Method in brief: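 FXR-UAS-bla HEK 293T cells carrying a UAS-driven beta-lactamase reporter were plated for 5 h at 37C/5% CO2, then exposed to DMSO-dissolved Tox21 10K compounds for 16 h at 37C. A LiveBLAzer B/G FRET substrate was loaded for 2 h at room temperature before fluorescence reading.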

[19] = qHTS assay to identify small molecule that activate the aryl hydrocarbon receptor (AhR) signaling pathway - cell viability counter screen (AID 743086); also: nearly all actives have a fitted effect of over 45% in size; also: potency is read from the fitted curve at half-maximal effect
Method in brief: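 Cytotoxicity counter screen: CellTiter-Fluor signal (30 min, 37 C) in 4000 HepG2 cells/well carrying the DRE-luciferase reporter, following 24 h compound exposure at 37 C.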

[20] = qHTS assay for small molecule activators of the heat shock response signaling pathway (AID 743210; active = well fitted activation curve with a large enough effect in the signal ratio in the repeat runs, with a control signal flat, not every such curve was filed as active; the % refers to the signal ratio;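 also: HeLa cells with beta-lactamase reporter driven by heat shock elements; series mostly up to about 63 µM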)
Method in brief: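 Fluorescence from a cleaved B/G FRET substrate (2.5 h, room temp) reports HSE-driven beta-lactamase in HeLa cells treated 5 h at 37 C with DMSO-dissolved compounds.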

Measured: Potency

COC(=O)C(C)N(C(=O)c1ccco1)c1c(C)cccc1C (stereo not drawn)
inactive: [1] | [2] | [3] | [4] | [5] | [6] | [7] | [8] | [9] | [10] | [11] | [12] | [13] | [14] | [15]

CN/C(=N\[N+](=O)[O-])NCc1cnc(Cl)s1
inactive: [1] | [2] | [3] | [4] | [5] | [6] | [16] | [7] | [9] | [11] | [12] | [13] | [14] | [15]

CC(Cc1ccc2c(c1)OCO2)NO (stereo not drawn)
inactive: [1] | [2] | [3] | [4] | [6] | [16] | [7] | [8] | [9] | [10] | [17] | [11] | [18] | [12] | [13] | [14] | [15]

Oc1cc(Cl)c(Cl)c(Cl)c1Cl
active: [1] 11.9 µM | [16] 13.5 µM | [11] 47.8 µM | [15] 24 µM
inactive: [19] | [18] | [12]

C=C(C)C(=O)[O][Sn]([CH2]CCC)([CH2]CCC)[CH2]CCC
active: [19] 2.73 µM | [6] 0.433 µM | [16] 1.1 µM | [7] 0.871 µM | [9] 1.55 µM | [11] 0.616 µM | [12] 0.977 µM | [15] 0.49 µM
inactive: [1] | [13]

CN
inactive: [1] | [19] | [6] | [16] | [20] | [7] | [9] | [11] | [12] | [13] | [14] | [15]

CC(C)=CC1C(C(=O)OC(C#N)c2cccc(Oc3ccccc3)c2)C1(C)C (stereo not drawn)
inactive: [1] | [2] | [3] | [4] | [5] | [6] | [16] | [7] | [8] | [9] | [10] | [17] | [11] | [18] | [12] | [15]

O=C(O)[C@H](O)[C@@H](O)C(=O)O
inactive: [1] | [19] | [5] | [6] | [16] | [7] | [8] | [9] | [17] | [11] | [18] | [12]

c1ccc2nc(N3CCNCC3)ccc2c1
inactive: [1] | [2] | [3] | [16] | [20] | [14] | [15]

CC1=C2C[C@H]3[C@@H](CC=C4C[C@@H](O)CC[C@@]43C)[C@@H]2CC[C@]12O[C@@H]1C[C@H](C)CN[C@H]1[C@H]2C
inactive: [1] | [2] | [4] | [6] | [16] | [20] | [10] | [17] | [12] | [13] | [14] | [15]
active: [18] 10.7 µM

CSC1=N[C@@](C)(c2ccccc2)C(=O)N1Nc1ccccc1
inactive: [1] | [19] | [6] | [16] | [20] | [7] | [8] | [9] | [18] | [12] | [13] | [14]

CCCCn1cc[n+](C)c1.[Cl][Fe-]([Cl])([Cl])[Cl]
inactive: [1] | [19] | [6] | [16] | [9] | [11] | [12]

CC(Cc1ccc(OCC(=O)O)cc1)NCC(O)c1csc(C(F)(F)F)n1 (stereo not drawn)
inactive: [1] | [2] | [3] | [4] | [5] | [6] | [16] | [7] | [9] | [11] | [12] | [13] | [14] | [15]

O=[N+]([O-])c1ccc(Cl)c(Cl)c1Cl
inactive: [1] | [2] | [3] | [4] | [6] | [16] | [20] | [7] | [8] | [9] | [10] | [11] | [12] | [13]

COc1ccc2[nH]cc(CCN(C(C)C)C(C)C)c2c1
inactive: [2] | [4] | [6] | [16] | [20] | [8] | [9] | [10] | [13] | [14] | [15]
active: [1] 22.2 µM

CCO/N=C(\CC)C1=C(O)CC(c2c(C)cc(C)cc2C)CC1=O (stereo not drawn)
inactive: [1] | [19] | [6] | [20] | [7] | [18]

COc1ccc2c(c1OC)C(=O)O[C@@H]2[C@H]1c2cc3c(cc2CCN1C)OCO3
inactive: [1] | [2] | [3] | [5] | [6] | [16] | [20] | [7] | [8] | [9] | [10] | [11] | [12]

CN1CCc2cc(Cl)c(O)cc2[C@H]2c3ccccc3CC[C@@H]21
inactive: [1] | [2] | [4] | [5] | [6] | [16] | [20] | [8] | [10] | [18] | [12] | [15]
